According to PubChem BioAssay AID743397 (Broad Institute, 2014):
The campaign covered roughly 340,000 compounds. About 330 (0.097%) were called active. The entries come from a sample that favours actives as a whole. Values without a mark were called inactive.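 How the source made its calls: active means mean replicate inhibition of at least 30% and at least 1% of replicates passing that level; inconclusive means only one of the two criteria is met; inactive means neither criterion is met.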

The molecules below were run on Voltage-dependent L-type calcium channel subunit alpha-1D (CaV1.3) ICDI/IQ interaction (assay: Disruptors of the CACNA1D IQ motif to Ca2+-dependent inactivation inhibitor domain association, primary screening, Förster resonance energy transfer in intact living cells, one concentration (AID 743397;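 further: 0% = median of the neutral control wells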)). Details: HEK cells, CFP/YFP FRET ICDI-IQ, plate reader, 10 min; at 12.3 µM; stronger effect = higher value; percent FRET-ratio fall versus neutral wells.
With CNC(=S)NNC(=O)c1ccc(N(C)C)cc1 the inhibition was -4.61%.
For COC(=O)[C@]1(Cc2ccccc2)NC=C(C(=O)c2ccccc2)[C@@H]1c1cccc(OC)c1, the inhibition was -4.9%.
COC(=O)C1=C(C)NC(=S)NC1c1ccc(OC)cc1 (configuration not stated) was tested, and the inhibition was -4.39%.
O=C(Nc1ccc(C(F)(F)F)cc1)c1cccc(-n2cnnn2)c1 was tested, and the inhibition was -5.18%.
Work on CN(C)CCOc1ccc(Cl)cc1C(C)(C)C yielded an inhibition of 3.19%.
Nc1[nH]c(C(=O)c2ccccc2)c(-c2ccc(Cl)cc2Cl)c1C(=O)c1ccccc1 gave an inhibition of -17.7%.
With CCOC(=O)CNC(=O)N(C)[C@H]1C[C@H]2c3[nH]c4c(-c5ccc6c(c5)OCO6)cccc4c3CCN2C(=O)[C@H]1[C@H](C)O the inhibition was -2.88%.
Cc1ccc2nc(-c3ccc(CN4CCC(n5cc(-c6ccccc6)[nH]c5=O)CC4)cc3)c(-c3ccccc3)nc2c1 showed an inhibition of -15.6%.
In the case of Nc1nc2c(ncn2[C@@H]2O[C@H](C(=O)N[C@@H](Cc3ccccc3)C(=O)NCc3ccccc3)[C@@H](O)[C@H]2O)c(=O)[nH]1, the inhibition is reported as -5.12%.
With Cn1c(=O)[nH]c(=O)c2c1nc(N1CCN(CCO)CC1)n2CCSc1nc2ccccc2s1 the inhibition was -4.96%.
With CC(=O)c1ccc(S(=O)(=O)NCC2CCN(C(=O)C(=O)c3cccs3)CC2)cc1 the inhibition was -7.65%.
In the case of CC[C@H](NC(=O)[C@H](Cc1ccccc1)NC(=O)[C@H]1O[C@@H](n2cnc3c(=O)[nH]c(N)nc32)[C@H](O)[C@@H]1O)c1ccccc1, the inhibition is reported as -7.74%.
Cc1cc(NCCc2c[nH]c3ccccc23)ccc1Oc1cccnc1 showed an inhibition of -8.52%.
Molecule COc1cccc(CNC(=O)[C@H]2CCCN2C(=O)[C@H]2CCCN2C(=O)C2CCCCC2)c1 has an inhibition of -4.37%.
For COc1cccc(-c2cc(CNC(=O)[C@@H](Cc3ccccc3)NC(=O)[C@H]3O[C@@H](n4cnc(C(N)=O)n4)[C@H](O)[C@@H]3O)no2)c1, the inhibition was -2.93%.
COc1ccc(C2C3=C(CCCC3=O)N(CC(=O)O)C3=C2C(=O)CCC3)cc1 was tested, and the inhibition was 111% (active).
In the case of CCOC(=O)C1CSCCS(=O)(=O)N1Cc1ccc(Cl)cc1 (configuration not stated), the inhibition is reported as -4.73%.
With CCOC(=O)c1oc2c(CN3CCN(CCO)CC3)c(O)c(CC)cc2c(=O)c1-c1nc2ccccc2s1 the inhibition was 37% (active).
O=c1[nH]c(-c2ccccc2)cn1C1CCN(Cc2ccc(-c3nc4ccc(F)cc4nc3-c3ccccc3)cc2)CC1 showed an inhibition of -6%.
COc1ccc(-c2ccc3c(n2)CCCN3S(=O)(=O)c2ccc(C)cc2)cc1 gave an inhibition of -4.73%.
For COCCCn1c(C(=O)NC2CCCCC2)cc2c(=O)n3cccc(C)c3nc21, the inhibition was -7.34%.
CCCn1c(=O)c(-c2ccccc2)c(O)c2ccccc21 was tested, and the inhibition was -7.92%.
